Laboratory results as given in PubChem BioAssay (NCATS).
Results filed as inconclusive are left out. Active and inactive are the calls of the source. The call rests on the fitted dose curve; in most records, active means well fitted curve in either direction with a large enough effect (not every such curve was filed as active); inconclusive means small, poorly fitted or top-dose-only effect, or another doubt; inactive means flat fitted curve, though single readings scatter.

What follows are molecules tested against Mitogen-activated protein kinase 10 (Mus musculus) (UniProt Q61831) (assay: JNK3 AlphaScreen Assay (AID 530;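 further: kinase came from lysate of stimulated human HepG2 cells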)). Conditions: JNK3 lysate, c-Jun phosphorylation; series mostly up to 57.1 µM; activity change, negative = inhibition: at the top concentration.
Summary of the method: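 Phosphorylation of biotinylated GST-cJun(1-79) at Ser73 is measured by AlphaScreen proximity luminescence. Enzyme is JNK3 in HepG2 lysates activated with interleukin-1beta and tumor necrosis factor alpha; ATP is 10 uM final.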
On the % scale 0 is the no-effect control and ±100 the full control effect.

Activity change, negative = inhibition, inactive:
CCCC[C@@H]1C[C@H]1C(NC(=O)c1ccc(C(F)(F)F)cc1)c1ccc(C(=O)OC)cc1 (some centres undefined) 8.73%
O=C(NCc1cc(F)cc2c1OCCO2)[C@H]1C[C@@H]1[C@H](NP(=O)(c1ccccc1)c1ccccc1)c1ccccc1 -12.4%
CCC/C=C(\CCC)C(NS(=O)(=O)CC12CCC(CC1=O)C2(C)C)c1ccc(C(=O)OC)cc1 (centres undefined) 18.1%
COC(=O)c1ccc(C23CC2(C(NP(=O)(c2ccccc2)c2ccccc2)c2ccccc2)C3)cc1 (centres undefined) -13.7%
COC(=O)[C@@]1(Cc2ccc(F)cc2)[C@H]2c3cc(C(=O)N(C)C)n(Cc4ccc(C)c(F)c4F)c3C[C@H]2CN1C(=O)c1ccccc1 -20.9%
COC(=O)[C@@]1(Cc2ccccc2)[C@H]2c3cc(C(=O)N4CCCC4)n(Cc4nc5ccccc5[nH]4)c3C[C@H]2CN1C(=O)c1ccccc1 -28.4%
CCCC[C@@H]1C[C@H]1C(NC(=O)Cc1ccccc1)c1ccc(-c2ccccc2)cc1 (some centres undefined) 11.5%
CCCC[C@@H]1C[C@H]1C(NC(=O)c1ccccc1)c1ccccc1C(F)(F)F (some centres undefined) 5.89%
C#CCCCC(=O)Nc1ccccc1 -0.154%
CCCC[C@@H]1C[C@H]1C(NC(=O)Cc1ccccc1)c1ccc(Cl)cc1 (some centres undefined) 5.19%
CCC/C=C(\CCC)C(NS(=O)(=O)c1cccc2cccnc12)c1ccc(C(=O)OC)cc1 (centres undefined) 3.14%
COC(=O)[C@@]1(Cc2ccc(OC)cc2)[C@@H]2[C@@H](CC(=O)[C@H]2CC(=O)C(=O)N2CCCC2)CN1C(=O)c1ccccc1 -9.48%
CCC/C=C(\CCC)C(NP(=O)(c1ccccc1)c1ccccc1)c1ccc(-c2ccccc2)cc1 (centres undefined) -2.81%
CC(C)(C)[Si](C)(C)c1c2c(nc3ccc(OCc4ccccc4)cc13)-c1cccc(=O)n1C2 7.26%
COC(=O)[C@@]1(Cc2ccc(F)cc2)[C@H]2c3cc(C(=O)N(C)C)n(Cc4ccc(C)o4)c3C[C@H]2CN1C(=O)c1ccccc1 -27.6%
COC(=O)[C@@]1(Cc2ccc(OC)cc2)[C@@H]2C(=CC(=O)[C@H]2CC(=O)C(=O)N(C)C)CN1C(=O)c1ccccc1 -5.05%
CCCC[C@@H]1C[C@H]1C(NC(=O)c1ccccc1)c1ccc(-c2ccccc2)cc1 (some centres undefined) -6.92%
CCC/C=C(\CCC)C(NP(=O)(c1ccccc1)c1ccccc1)c1ccc(C(F)(F)F)cc1 (centres undefined) 6.29%
COc1ccc(COC2OC[C@]3(C)[C@H]4C5=C(CN3C(=O)OC(C)(C)C)[C@H](C)C(CO)C(CO)C5CC[C@@H]24)cc1 (some centres undefined) 5.88%
COC(=O)[C@@]1(Cc2ccccc2)[C@H]2c3cc(C(=O)N4CCCC4)n(C)c3C[C@H]2CN1C(=O)c1ccccc1 -12%
CC(C)c1cccc2nc3c(c([Si](C)(C)C(C)(C)C)c12)Cn1c-3cccc1=O 18.1%
C#CCOC(=O)NC(/C=C/CCCC)c1ccccc1 (centres undefined) -0.748%
COC(=O)c1ccc(C(NC(=O)c2ccco2)[C@]2(C)C[C@H]2C2CCCCC2)cc1 (some centres undefined) -6.63%
CCC/C=C(\CCC)C(NC(=O)c1cccs1)c1ccc(C(F)(F)F)cc1 (centres undefined) 3.47%
